# Bioassay records from PubChem BioAssay.
# Shown are actives, neighbours in structure and some others; about 5.9% of the full set was active somewhere.
# GLP1R cytotox – cytotoxicity in counter-screen for GLP-1R inverse agonists | AID 624418 | 0.13% of 410,000 active | Potency, µM (top dose mostly 38.3 µM), without a hit: at the highest dose activity change, negative = inhibition, actives largely listed as inhibitors | HEK293 cAMP-luciferase reporter cells, luminescence, 24 h;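 also: loss of luciferase light is scored as toxicity; % is scaled to controls: 0 for no effect and ±100 for the full control effect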
#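 Luminescence readout: signal drop marks cytotoxicity. Plated cells grew 12 h at 37 °C, 5% CO2, received 23 nL compound for 24 h, then got luciferase reagent, read after 12 min at RT.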
# Gal4-VP16 FLuc – counter-screen for ROR gamma inhibitors: Gal4-VP16 reporter; Potency, µM (highest dose often 53.6 µM), inactives show at the highest dose activity, negative = inhibition, most hits filed as inhibitors; Drosophila S2 Gal4-VP16 UAS-luciferase, luminescence, 20 h; 3.5% of 310,000 active;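 also: Gal4-VP16 expression switched on by copper sulfate through the metallothionein promoter; % is scaled to controls: 0 for no effect and ±100 for the full control effect; nearly all actives have a fitted effect of over 50% in size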
# GLP-1R agonist – GLP-1 receptor (human) agonism; HEK293 GLP-1R CRE-luciferase, luminescence, 4-6 h; cells express a hypersensitive GLP-1R form; Potency, µM (titrated, usually from 45.6 µM), without a hit: at the top dose activation, actives largely listed as activators; 0.007% of 380,000 active; also: % of control where 0% means no effect
# Target sequence (P43220 whole entry, looked up): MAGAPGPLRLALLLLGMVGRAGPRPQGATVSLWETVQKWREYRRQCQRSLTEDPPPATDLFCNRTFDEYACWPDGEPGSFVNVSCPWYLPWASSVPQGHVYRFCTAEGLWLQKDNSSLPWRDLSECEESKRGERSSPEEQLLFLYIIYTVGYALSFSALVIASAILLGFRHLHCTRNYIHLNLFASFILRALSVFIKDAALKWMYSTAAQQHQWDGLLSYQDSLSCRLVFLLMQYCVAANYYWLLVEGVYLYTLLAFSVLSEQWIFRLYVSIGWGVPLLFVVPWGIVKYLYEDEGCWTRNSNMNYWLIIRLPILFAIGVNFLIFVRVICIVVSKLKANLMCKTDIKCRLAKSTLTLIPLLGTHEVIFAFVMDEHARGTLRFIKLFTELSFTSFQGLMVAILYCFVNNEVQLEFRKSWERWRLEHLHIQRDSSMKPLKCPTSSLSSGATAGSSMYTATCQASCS
# GLP-1R inv ag – inverse agonists of human GLP-1 receptor; HEK293 GLP-1R CRE-luciferase, luminescence, 24 h; GLP-1R form is constitutively active; Potency, µM (titrated, usually from 38.3 µM), for inactives: at the top dose activity change, negative = inhibition, hits mostly inhibitors; 1.6% of 410,000 active; AID 624417; also: % is scaled to controls: 0 for no effect and ±100 for the full control effect; nearly all actives have a fitted effect of over 55% in size
#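 Assay principle: reduced luminescence from a cAMP-responsive reporter in HEK293 cells co-expressing a constitutively active GLP-1R. Conditions: 24 hr compound incubation, 37 deg C, 5% CO2.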
# RORgamma inh – inhibitors of mouse ROR gamma transcriptional activity; P51450; Drosophila S2 Gal4-RORgamma UAS-luciferase reporter, 20 h; Potency, µM (series often up to 53.6 µM), without a hit: at the highest dose activity change, negative = inhibition, hits mostly inhibitors; 5.4% of 310,000 active; AID 2551; also: % is scaled to controls: 0 for no effect and ±100 for the full control effect; nearly all actives have a fitted effect of over 60% in size
#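 Luminescence from a UAS-regulated Photinus luciferase reporter in stably transfected Drosophila Schneider cells is measured; decreased signal marks ROR gamma inhibition. Fusion expression is induced by 700 uM copper sulfate for 20 hr.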
# Active calls of the source: *; ? = inconclusive; / = no result shown; [ ] = dose if it differs, or a comment. Calls follow the shape of the dose curve; as a rule, active = well fitted curve in the direction sought with a large enough effect; inconclusive = small, poorly fitted or top-dose-only effect, or another doubt; inactive = no such curve, though single readings can be large; an effect the other way counts as inactive or inconclusive. Potency is read from the fitted curve at half-maximal effect.
SMILES,GLP1R cytotox,Gal4-VP16 FLuc,GLP-1R agonist,GLP-1R inv ag,RORgamma inh
O=C(c1cc(C(F)(F)F)cc(C(F)(F)F)c1)N1CCC2(CC1)CN(c1ncccn1)C2,/,3%,/,/,24%
Cc1ccc(Cn2cccc2C2=NC(C)CO2)cc1 (centres undefined),4%,-7%,-5%,-9%,18µM*
O=C(N/N=C1/CCSC1)c1cccc([N+](=O)[O-])c1,?,20µM*,0%,?,?
COc1ccccc1C(=O)N1CCCCC1CCN1CCOCC1 (centres undefined),-6%,/,/,8%,/
O=C(Nc1ccc(F)cc1)c1cccnc1Oc1ccccc1,10%,2%,14%,4%,23%
O=c1c2ccccc2ncn1-c1ccc([N+](=O)[O-])cc1[N+](=O)[O-],-24%,?,0%,5.6µM*,-11%
O=S(=O)(c1ccccc1)N1CCN(C(c2ccccc2)c2ccc(OC(F)(F)F)cc2)CC1 (centres undefined),4%,7%,0%,10µM*,-16%
Cc1ccc(NC(c2nnc(-c3ccccc3)o2)c2ccccc2F)c(Cl)c1 (centres undefined),-6%,/,/,-19%,/
O=C(Nc1ccc(F)cc1F)C1CCN(c2ncccn2)CC1,2%,/,/,13%,/
Cc1ccc(C(=O)N2CCN(c3ccc(NC(=S)NC(=O)c4cccs4)cc3)CC2)cc1,-8%,11µM*,7%,8.9µM*,7.1µM*
Clc1cccc(Cl)c1/C=C/c1nc2ccccc2[nH]1,?,?,-1%,-24%,11µM*
COc1ccc(C=NNC(=S)Nc2ccc(F)cc2)cc1OC,?,/,9%,?,/
Clc1ccc(/C=C\c2nccc3c2[nH]c2ccccc23)cc1,5%,?,8%,?,1.6µM*
COc1ccc2c(c1)O[C@H](c1ccc3c(c1)OCO3)[C@@H](OC(=O)Nc1ccc(OC(F)F)cc1)C2=O,/,-20%,/,/,5%
Cc1ccc(NC(=S)NC(=O)c2ccc(Br)o2)c(C)c1,-8%,?,17%,16%,2.2µM*
O=C1C=CC2(O[C@H](c3ccccc3)[C@@H](c3ccccc3)O2)[C@H](Sc2ccccc2O)C1,4.5µM*,/,-5%,?,/
Cc1cc(OCC(=O)NC2CC(C)(C)NC(C)(C)C2)c(C)cc1Br,12%,-7%,0%,4.5µM*,1%
CCCn1c(NC(=O)c2ccc(F)cc2)nc2ccccc21,-2%,2.5µM*,4%,14%,0.32µM*
O=C(NN=C1CCCC1)c1[nH]c2ccc(Cl)cc2c1-c1ccccc1,?,?,21%,3.2µM*,11µM*
CC(C(=O)Nc1ccc(Cl)cc1)N(C)Cc1cccs1 (centres undefined),11%,-8%,14%,?,7%
CCC(C)[C@@H](NC(=O)OC(C)(C)C)c1nnc(S(=O)(=O)Cc2cccc(C)c2)o1 (some centres undefined),?,5µM*,-31%,?,3.2µM*
S=C(NCCc1ccccc1)NC1CCCCCC1,12%,9%[0.365 µM],3%,?,2.8µM*
O=C(Nc1cc(Cl)cc2c1[nH]c1cnccc12)c1cccnc1,/,-14%,/,/,-10%
CC(=O)c1ccc(NC(=S)Nc2cccc(S(=O)(=O)Nc3c(C)n(C)n(-c4ccccc4)c3=O)c2)cc1,10%,14%,6%,6%,11%
Cc1ccc(-n2c(CNc3cccc(Cl)c3)n[nH]c2=S)cc1,-4%,-15%,3%,?,?
SMILES,GLP1R cytotox,Gal4-VP16 FLuc,GLP-1R agonist,GLP-1R inv ag,RORgamma inh
COc1ccccc1/C=C/C=C(\C#N)C(=O)NC(C)c1ccccc1 (centres undefined),?,4%,13%,11µM*,11%
COc1cc(-c2ccc(N=C=O)c(OC)c2)ccc1N=C=O,/,-2%,/,/,6%
CCNC(=S)N/N=C/c1cc(C)ccc1C,5.6µM*,2.5µM*,-3%,4.5µM*,1.8µM*
Cc1ccc(C(O)(C(=O)NNc2ccccn2)c2ccc(C)cc2)cc1,-3%,?,4%,33%,10µM*
Cc1ccnc(NC(=O)Cc2ccc(-c3ccccc3)cc2)c1,-10%,?,0%,?,11µM*
COc1ccc(C2CC2/C(=N/O)c2ccccn2)cc1 (centres undefined),-12%,3.2µM*,11%,0%,?
CCc1cc(-c2nnn(-c3cc(C(C)C)ccc3C)c2CC)ccc1-c1cn(CCc2c[nH]c3ccccc23)nn1,-33%,/,1%,2.5µM*,/
O=C(CN1CCCC1)Nc1nc(-c2ccc(Cl)cc2)cs1,3%,/,0%,-15%,/
S=C(NCc1cccnc1)Nc1ccc(Cl)cc1,-4%,2%,3%,-22%,-10%
O=C(NCc1noc2ccccc12)N1CCN(c2ccccc2)CC1,-12%,/,/,-14%,/
CCOc1ccc2c(c1)c(N=NC(N)=S)c(O)n2C,?,7.1µM*,-2%,-1%,?
Cc1nn(-c2ccccc2)c(N2CCCC2)c1/C=N/NC(=S)Nc1cc(C(F)(F)F)ccc1Cl,-2%[1.53 µM],2.8µM*,-4%,?,1.8µM*
COC(=O)c1cc2c(n1S(=O)(=O)c1ccc(C)cc1)C(=O)C(=O)c1[nH]cc(C(=O)OCc3ccccc3)c1-2,4µM*,/,-17%,?,/
COc1ccc(NC(=O)C/C(C)=N/NC(=O)c2ccncc2)c([N+](=O)[O-])c1,-14%,-21%,7%,-14%,13µM*
Cc1cc(OC(F)F)ccc1NC(=S)NCCc1ccccc1,?,10µM*,8%,?,7.9µM*
C=CCn1c(SCC(=O)NNC(=O)Nc2ccc(C)cc2)nnc1-c1ccccc1,-12%,4%,7%,-27%,14%
C=CCn1c(-c2csc3ccccc23)n[nH]c1=S,?,6.3µM*,-4%,?,3.5µM*
COC(=O)[C@H](COC(C)(C)C)NC(=O)O[C@H]1C(=O)c2cc(OC)ccc2O[C@@H]1c1ccc(OC)c(Br)c1,/,2%,/,/,0%
Cc1ccc(C)c(NC(=O)C(CC(C)C)N2Cc3ccccc3C2=O)c1 (centres undefined),-13%,/,/,?,/
CC1(C)CCC[C@@](C)([C@H]2CC[C@]3(C)[C@@H]2[C@H](O)C[C@@H]2[C@@]4(C)CC[C@H](O)C(C)(C)[C@@H]4[C@@H](O)C[C@]23C)O1,/,-11%,/,/,?
CN1CCC(N(C)C(=S)NC(=O)c2cc(-c3cccc(Br)c3)nc3ccccc23)CC1,?,0.89µM*,3%,-22%,0.25µM*
CCOc1ccc(NC(=S)N(CCc2c(C)[nH]c3ccc(C)cc23)Cc2ccco2)cc1,14%,?,-5%,7.9µM*,?
CC(C(=O)Nc1ccc2c(c1)OCO2)N(c1ccc(Cl)cc1)S(C)(=O)=O (centres undefined),-10%,-17%,-6%,10µM*,-4%
CC(C)N(Cc1ccccc1)C(=S)Nc1ccccc1F,0%,1%,4%,?,-35%
CNC(=S)NCc1ccc2[nH]c3c(c2c1)CCCC3,-18%,-14%,4%,9%,18µM*
CCC(C)Nc1nc(-c2ccccn2)nc2ccccc12 (centres undefined),?,3.5µM*,8%,?,0.71µM*
CCOC(=O)/C(=N\Nc1ncnc2ccccc12)c1ccc(C)cc1,95%,13µM*,-5%,?,5.6µM*
O=C(CCCCl)NC(=S)Nc1ccc(N2CCOCC2)cc1,-2%,?,-1%,3%,2.2µM*
COc1ncc2nc(-c3ccccc3)c(=O)n(-c3ccccc3)c2n1,/,-11%,/,/,23%
CCS(=O)(=O)c1ccc(OC)c(N=Nc2ccc(O)c3ncccc23)c1,-7%,?,8%,21%,1µM*
